# Only some compounds are listed: those with a hit (about 3.5% of all), similar ones and a draw of the others.
# mHTT CaM bind: disrupts binding of mutant huntingtin to calmodulin; inhibition, % at 15 µM; AlphaScreen His-mHTT/GST-CaM binding, luminescence; 190,000 compounds, 3.6% hits; AID 1671202; P42858
# Target sequence (P42858 whole entry, looked up, change not shown): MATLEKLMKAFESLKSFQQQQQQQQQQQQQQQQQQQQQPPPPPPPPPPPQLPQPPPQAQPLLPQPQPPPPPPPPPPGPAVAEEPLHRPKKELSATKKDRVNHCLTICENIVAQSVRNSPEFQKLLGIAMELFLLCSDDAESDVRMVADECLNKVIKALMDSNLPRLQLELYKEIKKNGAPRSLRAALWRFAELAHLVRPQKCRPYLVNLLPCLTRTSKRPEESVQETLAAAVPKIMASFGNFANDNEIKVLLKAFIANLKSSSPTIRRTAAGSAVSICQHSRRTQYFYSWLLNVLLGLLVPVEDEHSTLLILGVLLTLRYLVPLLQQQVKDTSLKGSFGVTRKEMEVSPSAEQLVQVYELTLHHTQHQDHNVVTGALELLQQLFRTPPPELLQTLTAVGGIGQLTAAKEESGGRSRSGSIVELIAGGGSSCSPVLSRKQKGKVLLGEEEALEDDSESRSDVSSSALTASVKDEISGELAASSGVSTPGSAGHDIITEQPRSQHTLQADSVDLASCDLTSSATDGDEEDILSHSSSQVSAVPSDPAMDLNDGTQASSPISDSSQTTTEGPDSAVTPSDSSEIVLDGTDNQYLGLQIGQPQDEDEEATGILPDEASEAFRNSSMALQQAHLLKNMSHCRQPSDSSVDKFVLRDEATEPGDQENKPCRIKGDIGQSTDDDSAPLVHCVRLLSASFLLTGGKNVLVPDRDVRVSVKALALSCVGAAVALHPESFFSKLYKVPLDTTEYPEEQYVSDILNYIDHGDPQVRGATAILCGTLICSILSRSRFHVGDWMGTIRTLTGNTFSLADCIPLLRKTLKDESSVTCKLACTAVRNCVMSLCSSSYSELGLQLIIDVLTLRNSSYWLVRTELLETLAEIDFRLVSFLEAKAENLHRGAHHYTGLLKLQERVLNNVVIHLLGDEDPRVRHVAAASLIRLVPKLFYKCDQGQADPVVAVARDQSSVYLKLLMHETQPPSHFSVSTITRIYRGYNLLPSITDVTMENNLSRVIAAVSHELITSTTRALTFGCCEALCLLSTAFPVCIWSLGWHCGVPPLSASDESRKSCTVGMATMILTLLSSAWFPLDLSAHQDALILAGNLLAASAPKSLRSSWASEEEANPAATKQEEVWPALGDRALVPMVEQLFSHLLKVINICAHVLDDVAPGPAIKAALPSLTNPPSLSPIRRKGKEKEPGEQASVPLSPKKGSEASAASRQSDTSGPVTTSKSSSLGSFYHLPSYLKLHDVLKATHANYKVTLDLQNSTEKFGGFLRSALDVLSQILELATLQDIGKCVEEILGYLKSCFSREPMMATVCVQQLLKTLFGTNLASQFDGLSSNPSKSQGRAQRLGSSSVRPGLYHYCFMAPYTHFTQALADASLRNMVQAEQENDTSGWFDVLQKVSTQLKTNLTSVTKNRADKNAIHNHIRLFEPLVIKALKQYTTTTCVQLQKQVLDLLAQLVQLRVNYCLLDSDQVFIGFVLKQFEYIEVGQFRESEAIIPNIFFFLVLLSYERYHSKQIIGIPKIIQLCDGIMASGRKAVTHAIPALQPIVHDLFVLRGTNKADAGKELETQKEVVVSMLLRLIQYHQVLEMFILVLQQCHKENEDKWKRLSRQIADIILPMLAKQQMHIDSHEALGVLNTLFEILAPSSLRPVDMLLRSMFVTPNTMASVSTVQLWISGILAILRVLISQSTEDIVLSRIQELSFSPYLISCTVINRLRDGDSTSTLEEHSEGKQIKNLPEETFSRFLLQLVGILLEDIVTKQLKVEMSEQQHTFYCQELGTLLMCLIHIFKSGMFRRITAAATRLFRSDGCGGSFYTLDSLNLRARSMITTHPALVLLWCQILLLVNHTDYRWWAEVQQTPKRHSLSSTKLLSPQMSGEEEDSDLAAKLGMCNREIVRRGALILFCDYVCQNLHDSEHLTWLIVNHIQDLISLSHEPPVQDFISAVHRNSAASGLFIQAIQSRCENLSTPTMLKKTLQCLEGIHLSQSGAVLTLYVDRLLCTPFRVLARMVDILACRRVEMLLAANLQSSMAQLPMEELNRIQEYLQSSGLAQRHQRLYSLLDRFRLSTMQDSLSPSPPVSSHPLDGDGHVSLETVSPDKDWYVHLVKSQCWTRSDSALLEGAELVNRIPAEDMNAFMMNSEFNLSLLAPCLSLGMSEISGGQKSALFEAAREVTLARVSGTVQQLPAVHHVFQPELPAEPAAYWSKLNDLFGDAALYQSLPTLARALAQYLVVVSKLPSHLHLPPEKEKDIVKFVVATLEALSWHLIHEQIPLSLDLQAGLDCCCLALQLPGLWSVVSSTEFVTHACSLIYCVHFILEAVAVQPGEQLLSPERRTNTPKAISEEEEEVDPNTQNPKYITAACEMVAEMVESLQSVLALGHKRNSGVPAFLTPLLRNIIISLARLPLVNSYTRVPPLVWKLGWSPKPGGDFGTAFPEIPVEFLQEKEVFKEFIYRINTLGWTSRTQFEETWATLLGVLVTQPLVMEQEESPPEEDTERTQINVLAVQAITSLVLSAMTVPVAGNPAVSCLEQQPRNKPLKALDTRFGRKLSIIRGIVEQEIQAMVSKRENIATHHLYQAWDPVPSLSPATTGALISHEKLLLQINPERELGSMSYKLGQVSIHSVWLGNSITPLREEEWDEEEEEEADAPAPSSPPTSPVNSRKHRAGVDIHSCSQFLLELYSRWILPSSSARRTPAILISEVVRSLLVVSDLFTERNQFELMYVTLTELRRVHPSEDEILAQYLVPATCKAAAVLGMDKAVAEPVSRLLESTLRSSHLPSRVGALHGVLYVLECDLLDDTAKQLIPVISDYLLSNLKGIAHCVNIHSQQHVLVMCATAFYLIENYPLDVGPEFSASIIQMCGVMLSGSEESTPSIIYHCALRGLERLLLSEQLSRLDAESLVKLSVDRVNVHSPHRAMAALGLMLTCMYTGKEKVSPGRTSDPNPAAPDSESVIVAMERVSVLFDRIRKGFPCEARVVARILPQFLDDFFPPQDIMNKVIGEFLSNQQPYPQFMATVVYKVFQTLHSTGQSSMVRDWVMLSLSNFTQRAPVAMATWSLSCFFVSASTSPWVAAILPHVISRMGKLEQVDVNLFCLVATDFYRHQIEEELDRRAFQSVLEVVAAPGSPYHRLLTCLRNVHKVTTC
# Pf apPOL block: Pf-apPOL DNA polymerase inhibition. Recombinant Pf-apPOL, molecular beacon fluorescence, 1.5 h. inhibition, % at 10 µM. 210,000 compounds, 0.25% hits. AID 1794808
# Numbers stand for hits; – = inactive; · = no result given. Cut-off read from the data, not from the text of the source: active = inhibition above about 50%; inactive = the rest.
SMILES,mHTT CaM bind,Pf apPOL block
Cc1cc(C)cc(N=c2oc3c(C)ncc(CO)c3cc2C(=O)Nc2ccccc2F)c1,–,–
CCOc1cc(C=O)cc(Br)c1OCC,–,–
Cc1ccc(NC(=O)CSc2nc3c(c(=O)n2-c2ccccc2)SCC3)cc1,–,–
COc1ccc(-c2csc(NC(=O)c3cccs3)n2)cc1,–,–
CC(C)C(=O)NC(c1ccc(Cl)cc1)c1ccc2cccnc2c1O (configuration not stated),95,–
COc1cccc(C=C2Oc3cc(OCC(N)=O)ccc3C2=O)c1,–,–
COCCN=C1Nc2ccccc2NC12CCCN(C(=O)Nc1ccc(OC)cc1C)C2 (configuration not stated),69.9,–
Cc1[nH]c(=O)[nH]c(=O)c1CCC(=O)Nc1ccccc1C(N)=O,–,–
Cc1noc(-c2nn(C)c3c2CN(C(=O)c2ccc(C(C)(C)C)cc2)CC3)n1,–,–
Oc1oc(-c2ccccc2F)nc1C=Nc1cccc(Cl)c1,–,72.5
CCc1nnc(NS(=O)(=O)c2ccc(NC(=O)COc3ccc(Cl)cc3C)cc2)s1,–,–
CNC(=O)CN1C(=O)/C(=C/c2ccc(C(F)(F)F)cc2)Sc2ccccc21,–,–
COc1ccc(NC(=O)c2sc3cc(OC)ccc3c2Cl)cc1,–,–
O=C(NCCCN1CCCc2ccccc21)C1CCc2nc(N3CCOCC3)ncc2C1 (configuration not stated),–,–
COc1ccc(-c2ccc(CN3C(C(C)C)C(=O)N(Cc4cn(CC5CCCCC5)nn4)CCS3(=O)=O)cc2)cc1 (configuration not stated),–,–
C=CCN1C(=O)/C(=C/c2ccccc2O)SC1=Nc1ccccc1,–,–
Cc1cccc(NC(=O)C2CCN(c3ncc(-c4ccccc4)cn3)CC2)c1,–,–
O=C(c1cccs1)N1CCCC(c2ccnc(Nc3ccccc3)n2)C1 (configuration not stated),61,–
COCCN=C1Nc2ccccc2NC12CCCN(C(=O)CCc1c[nH]c3ccccc13)C2 (configuration not stated),71,–
O=C(c1cc(=O)c(OCc2ccc(F)cc2)co1)N1CCN(c2ncccn2)CC1,–,–
COc1cc(/C=C2/C(=O)N(c3ccc(C)c(Cl)c3)N=C2C)ccc1O,52,–
COc1ccccc1C1CC(c2ccc(Br)cc2)Nc2nc(N)nn21 (configuration not stated),–,–
CNC(=O)N1CCCC(c2cccc(C(=O)N3CCN(c4cccc(C)c4C)CC3)c2)C1 (configuration not stated),64.1,–
Cc1cccc(N2CCN(C(=O)c3cn4c(n3)CCCC4)CC2)c1,–,–
CCn1cc2c3c(cccc31)CN(C(=O)Cc1ccc(F)cc1)CC2,64,–
SMILES,mHTT CaM bind,Pf apPOL block
CCc1cc2c(=O)c(-c3nc4ccccc4n3C)coc2c(CN2CCN(CCO)CC2)c1O,–,–
O=C(c1nn2c(c1Cl)NC(c1cccs1)CC2C(F)(F)F)N1CCc2ccccc2C1 (configuration not stated),100,–
O=C(c1cccc(F)c1)N1CCC(n2c(-c3ccco3)nc3cccnc32)C1 (configuration not stated),–,–
CC(=O)c1cc(C#N)c(SC/C=C/c2ccccc2)nc1C,97,–
Cc1cc(N)c(-n2c(C)c3c(C)nnc(C)c3c2C)cc1C,87.7,–
O=C1OC(c2ccccc2Cl)=N/C1=C\C=C\c1ccccc1,53,–
CC(C)C(=O)NC(c1ccccc1)c1ccc2cccnc2c1O (configuration not stated),100,–
Cc1ccccc1OCC(=O)N1N=C(c2cccc(Br)c2)CC1(O)C(F)(F)F (configuration not stated),99,–
O=C1C(=Cc2ccc(Br)cc2)Oc2c1ccc(O)c2CN1CCOCC1,56.4,–
CCN(CCCNC(=O)Cc1cn(C)c2ccccc12)c1cccc(C)c1,71,–
O=C(NCc1ccccn1)c1ncn[nH]1,–,–
CCCC(=O)N1CCCC(c2ccnc(Nc3ccc(C)cc3)n2)C1 (configuration not stated),–,–
CCOc1ccc(N2CC(c3nnc(NC(=O)C4CC4)o3)CC2=O)cc1 (configuration not stated),–,–
Cc1cccc(NC(=O)Cc2nc(-c3ccccc3)n[nH]2)c1,–,–
CCc1ccc(NC(=O)CSc2nc3c(c(=O)n2-c2ccccc2)SCC3)cc1,–,–
O=C(c1ccccc1)N1CCC(CCNS(=O)(=O)c2cccc(Cl)c2)CC1,50.1,–
Cc1cc(C)nc(Nc2nc(C(=O)NCCn3nc(-c4ccco4)ccc3=O)cs2)n1,62,–
O=C(NC1CC(O)C(CO)C1)c1ccsc1 (configuration not stated),–,–
Oc1[nH]c2ccccc2c1C=Nc1ccc(F)cc1,–,–
COc1cc(O)c(C(CC(=O)N2CCN(c3ccccc3)CC2)c2ccc(N(C)C)cc2)c(OC)c1 (configuration not stated),74,–
O=C1Nc2ccccc2C12CCN(S(=O)(=O)c1cccc(Cl)c1)C2 (configuration not stated),77,–
CCSc1ccc(Cc2nnc(NC(=O)c3cccs3)o2)cc1,57,–
Cc1ccc(C2C3=C(Nc4ncnn42)c2ccccc2OC3c2cccc([N+](=O)[O-])c2)cc1 (configuration not stated),50,–
O=C(NCCc1ccccc1)N1CCC(CCOc2cccnc2)CC1,–,–
Cn1nc(C(=O)NCc2ccc3c(c2)OCO3)c2c1CCN(C(=O)C1CCCC1)C2,–,–
SMILES,mHTT CaM bind,Pf apPOL block
c1ccc(N=c2scc(-c3ccccc3)n2CCN2CCOCC2)cc1,–,–
COc1cc(C=C2SC(=S)N(c3ccc(C(=O)O)c(O)c3)C2=O)cc(OC)c1OC,–,–
O=S(=O)(c1ccc(-c2csc(=Nc3ccccc3)n2CCO)cc1)N1CCCCC1,–,–
COc1ccc(Cl)cc1C(=O)N1CCc2c(nc[nH]c2=O)C1,–,–
Cc1ccc(S(=O)(=O)N2CC3CN(C(=O)COc4cccc(C)c4)CC(C2)O3)cc1,–,–
Cc1ccc(-c2cc(O)cc3sc(=O)oc23)cc1,75,–
COc1ccc(OC)c(CN2CCCC2c2cc(C(C)C)no2)c1 (configuration not stated),–,–
O=C(Cn1ccc2ccccc21)N1CCN(c2ccc(-c3ccccn3)nn2)CC1,–,–
O=C(Cc1ccc(F)cc1)Nc1ncccn1,–,–
COc1ccc(NC(=O)N(CCCN2CCOCC2)Cc2cccnc2)c(OC)c1,–,68
CC(C)NC(=O)c1ccccc1NC(=O)CN(c1ccccc1F)S(=O)(=O)c1ccccc1,–,92
CCCCN1C(=O)c2cccc3c(NC(=O)c4cc(C)on4)ccc1c23,–,–
Cc1ccccc1NC(=O)N1CCC2(C1)C(=O)Nc1ccccc12 (configuration not stated),–,–

# Source: PubChem BioAssay
